In PubChem BioAssay (EPA / NIEHS):
Active and inactive are the calls of the source. The calls were made as follows: active = hit-call score of the fitted dose curve at least 0.9, where 1 is the maximum; inactive = score below 0.9.

Assays:
[1] = molecular target: Paired box protein Pax-6 (Homo sapiens) (UniProt P26367); experiment: ATG_Pax6_CIS: Attagene CIS-FACTORIAL HepG2 Assay for human Paired Box 6 (PAX6) (AID 2282956); conditions: HepG2 CIS-FACTORIAL PAX6 reporter transcription, RNA readout; actives raise or lower the signal
Sequence of Paired box protein Pax-6 (Homo sapiens) (P26367 whole entry, looked up): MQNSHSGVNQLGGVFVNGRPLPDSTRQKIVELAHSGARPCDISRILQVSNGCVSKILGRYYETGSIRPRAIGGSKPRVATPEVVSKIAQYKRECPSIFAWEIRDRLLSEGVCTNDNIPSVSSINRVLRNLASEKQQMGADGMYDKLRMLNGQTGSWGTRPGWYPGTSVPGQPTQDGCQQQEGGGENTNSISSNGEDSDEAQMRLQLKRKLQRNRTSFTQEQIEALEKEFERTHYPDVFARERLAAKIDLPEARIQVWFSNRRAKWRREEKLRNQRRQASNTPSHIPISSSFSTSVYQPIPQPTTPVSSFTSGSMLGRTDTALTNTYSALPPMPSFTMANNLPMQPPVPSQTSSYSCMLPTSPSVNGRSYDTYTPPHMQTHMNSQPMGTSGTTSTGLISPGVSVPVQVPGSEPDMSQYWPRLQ
Method in brief: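 Fluorescent RT-PCR products separated by capillary electrophoresis report PAX6-linked promoter mRNA in HepG2 cells 24 h post-dose. Curves fitted bidirectionally, DMSO as negative control.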

[2] = ATG_PXRE_CIS: Attagene CIS-FACTORIAL HepG2 Assay for human Pregnane X Receptor Element (PXRE) (AID 2282957); conditions: HepG2 Attagene CIS-FACTORIAL PXRE reporter, mRNA; actives raise or lower the signal
Method in brief: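 Using HepG2 transfected with multiple reporter transcription units, endogenous factor-driven transcription was scored as reporter mRNA after 24 h exposure.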

[3] = ATG_RORE_CIS: Attagene CIS-FACTORIAL HepG2 Assay for human RAR-related Orphan Receptor Element (RORE) (AID 2282959); conditions: HepG2 Attagene cis-factorial RORE reporter, mRNA; actives raise or lower the signal
Method in brief: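 Cells were HepG2 carrying transfected cis-regulated reporter constructs, dosed for 24 hours. Total RNA was reverse-transcribed and reporter cDNA amplified, fluorescently labeled and sized by capillary electrophoresis. Activity was fitted bidirectionally relative to DMSO.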

[4] = ATG_Sox_CIS: Attagene CIS-FACTORIAL HepG2 Assay for human SRY-box transcription factor (SOX) (AID 2282960); conditions: HepG2 Attagene cis-factorial SOX reporter, mRNA; actives raise or lower the signal
Method in brief: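 Transient MRTU transfection of HepG2; 24 h compound incubation; TriZol RNA, oligo(dT) RT, PCR, 6-FAM primer extension, HpaI cut, CE. Bidirectional fit, DMSO = baseline.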

[5] = molecular target: Transcription factor Sp1 (Homo sapiens) (UniProt P08047); experiment: ATG_Sp1_CIS: Attagene CIS-FACTORIAL HepG2 Assay for human Specificity Protein 1 (Sp1) (AID 2282961); conditions: HepG2 Sp1 cis-reporter transcription, actives raise or lower the signal
Sequence of Transcription factor Sp1 (Homo sapiens) (P08047 whole entry, looked up): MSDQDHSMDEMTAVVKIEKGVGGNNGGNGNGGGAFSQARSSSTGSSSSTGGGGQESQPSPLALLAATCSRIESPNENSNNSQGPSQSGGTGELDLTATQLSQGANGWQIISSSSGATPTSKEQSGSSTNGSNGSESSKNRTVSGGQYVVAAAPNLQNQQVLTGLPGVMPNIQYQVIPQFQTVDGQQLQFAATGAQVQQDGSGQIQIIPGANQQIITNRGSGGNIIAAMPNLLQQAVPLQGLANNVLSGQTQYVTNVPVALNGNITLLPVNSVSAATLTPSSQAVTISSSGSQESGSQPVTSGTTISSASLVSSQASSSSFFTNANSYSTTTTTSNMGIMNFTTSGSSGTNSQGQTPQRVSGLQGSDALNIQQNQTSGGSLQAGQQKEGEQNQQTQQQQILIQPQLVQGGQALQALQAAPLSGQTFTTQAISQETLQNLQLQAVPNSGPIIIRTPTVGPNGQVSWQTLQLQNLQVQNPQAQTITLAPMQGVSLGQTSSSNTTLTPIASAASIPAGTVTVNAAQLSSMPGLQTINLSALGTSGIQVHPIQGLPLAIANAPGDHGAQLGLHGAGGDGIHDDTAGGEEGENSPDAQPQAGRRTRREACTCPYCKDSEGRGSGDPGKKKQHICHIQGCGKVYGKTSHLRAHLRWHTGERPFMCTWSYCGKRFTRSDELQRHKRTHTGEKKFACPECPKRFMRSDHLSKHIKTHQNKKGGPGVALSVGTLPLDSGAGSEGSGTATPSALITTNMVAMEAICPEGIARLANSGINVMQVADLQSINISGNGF
Method in brief: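 Endogenous Sp1 activity was gauged in human liver HepG2 cells bearing transfected reporter units under a cis-regulating promoter. After 24 h dosing, reporter mRNA was quantified by RT-PCR with capillary electrophoresis, and activity fitted bidirectionally versus DMSO.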

[6] = ATG_SREBP_CIS: Attagene CIS-FACTORIAL HepG2 Assay for human Sterol Regulatory Element Binding (SREBP) (AID 2282962); conditions: HepG2 Attagene cis-factorial SREBP reporter, mRNA; actives raise or lower the signal
Method in brief: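 Endogenous factor activity is measured in HepG2 through multiplexed reporter units under cis-element control. Following a 24 h incubation, reporter transcripts are reverse-transcribed, PCR-amplified and sized by capillary electrophoresis; activity is fitted in both directions relative to DMSO.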

[7] = molecular target: Signal transducer and activator of transcription 3 (Homo sapiens) (UniProt P40763); experiment: ATG_STAT3_CIS: Attagene CIS-FACTORIAL HepG2 Assay for human Signal Transducer and Activator of Transcription 3 (STAT3) (AID 2282963); conditions: HepG2, Attagene cis-factorial STAT3 reporter transcription; actives raise or lower the signal
Sequence of Signal transducer and activator of transcription 3 (Homo sapiens) (P40763 whole entry, looked up): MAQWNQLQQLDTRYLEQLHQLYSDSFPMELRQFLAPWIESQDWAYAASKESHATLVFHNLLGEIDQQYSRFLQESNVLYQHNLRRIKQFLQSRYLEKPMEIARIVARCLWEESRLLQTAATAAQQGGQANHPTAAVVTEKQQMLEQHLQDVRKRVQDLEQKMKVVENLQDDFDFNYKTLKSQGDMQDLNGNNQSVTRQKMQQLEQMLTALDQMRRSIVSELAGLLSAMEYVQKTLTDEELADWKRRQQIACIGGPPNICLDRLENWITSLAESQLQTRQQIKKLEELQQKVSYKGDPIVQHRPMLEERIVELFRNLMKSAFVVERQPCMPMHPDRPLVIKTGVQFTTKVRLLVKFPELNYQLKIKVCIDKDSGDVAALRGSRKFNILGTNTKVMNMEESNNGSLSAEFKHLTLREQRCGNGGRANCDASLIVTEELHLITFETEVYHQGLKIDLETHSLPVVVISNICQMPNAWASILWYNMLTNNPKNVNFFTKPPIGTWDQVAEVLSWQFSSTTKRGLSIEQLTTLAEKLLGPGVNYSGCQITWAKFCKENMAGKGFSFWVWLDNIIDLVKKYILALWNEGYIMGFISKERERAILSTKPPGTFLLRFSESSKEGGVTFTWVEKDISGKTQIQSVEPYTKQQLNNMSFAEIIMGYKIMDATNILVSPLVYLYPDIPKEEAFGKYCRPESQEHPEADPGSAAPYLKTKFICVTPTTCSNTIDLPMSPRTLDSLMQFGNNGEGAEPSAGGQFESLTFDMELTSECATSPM
Method in brief: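 Uses human liver HepG2 transiently carrying cis-regulated reporter transcription units. Following 24 h dosing, reporter mRNA induction was detected by RT-PCR and capillary electrophoresis, analysed bidirectionally versus DMSO.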

[8] = ATG_TCF_b_cat_CIS: Attagene CIS-FACTORIAL HepG2 Assay for human T-Cell-Factor with beta-catenin (TCF/b-cat) (AID 2282965); conditions: HepG2 TCF/beta-catenin cis-reporter transcription, actives raise or lower the signal
Method in brief: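 HepG2 cells transiently transfected with multiple cis-promoter-regulated reporter transcription units, so endogenous transcription factor activity is measured. Reporter mRNA read 24 hours after dosing by RT-PCR, fluorescent labelling and capillary electrophoresis; bidirectional fitting against DMSO.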

[9] = ATG_TA_CIS: Attagene CIS-FACTORIAL HepG2 Assay for human TA Basal Promoter (AID 2282964); conditions: HepG2 Attagene CIS-factorial TA basal promoter reporter; actives raise or lower the signal
Method in brief: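 HepG2 cells transiently transfected with multiple reporter units under cis promoter elements, reporting endogenous transcription factor activity; this endpoint tracks the TA basal promoter as background control. Reporter mRNA after 24 h dosing measured by RT-PCR/capillary electrophoresis; bidirectional fits versus DMSO.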

Measured: AC50

CC(=O)NS(=O)(=O)c1ccc(N)cc1
not listed: [9]
inactive: all other assays above

[Cl][Bi]([Cl])([c]1ccccc1)([c]1ccccc1)[c]1ccccc1
active: [1] 5.48 µM | [4] 5.6 µM | [8] 5.75 µM
not listed: [9]
inactive: all other assays above

C=C(C)[C@@H]1CCC2=CCC[C@@H](C)[C@]2(C)C1
active: [2] 1.52 µM
inactive: all other assays above

CC/C=C\C/C=C\C/C=C\CCCCCCCC(=O)O
active: [1] 100 µM | [2] 181 µM | [3] 48.7 µM | [8] 53.6 µM
inactive: all other assays above

COc1ccc2nc(N)sc2c1
inactive: all assays above

NC(=O)OCC(COC(N)=O)c1ccccc1
inactive: all assays above

C=C(C)C(=O)OCC(C)C
inactive: all assays above

N#[N+]c1ccc2c(S(=O)(=O)[O-])cccc2c1O
inactive: all assays above

CC(=O)OCc1ccco1
inactive: all assays above

O=C(Nc1cccc(C(F)(F)F)c1)c1cc(Br)cc(Br)c1O
inactive: [2] | [7]
active: [1] 78.9 µM | [3] 2.29 µM | [4] 79.3 µM | [5] 100 µM | [6] 21.5 µM | [9] 43.9 µM | [8] 128 µM

CCCCCCCCCCc1ccccc1
inactive: all assays above

O=c1c2ccccc2oc2ccccc12
active: [2] 27.1 µM
inactive: all other assays above

COC(=O)/C=C/C(C)=C\C=C\C(C)=C\C=C\C=C(C)\C=C\C=C(C)\C=C\C(=O)O
active: [2] 60.8 µM
inactive: all other assays above

C=C(C)C(=O)OCCO
not listed: [6]
inactive: all other assays above

CCOC(=O)CC
inactive: all assays above

Cc1cc(C)c(C)c(O)c1
active: [2] 42.3 µM
inactive: all other assays above

OCCc1ccncc1
inactive: all assays above
